{"source": "PubChem BioAssay (NCI)", "note": "“And” between values parts separate entries of the source, which are not always exact repeats. Equal values may be shown once. About 83,000 compounds went through this panel and 20% of them were active in at least one assay; those are over-represented in the sample as a whole.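 Step 1: grow cells in 96-well plates. Step 2: add test compound at a single concentration. Step 3: incubate 48 h. Step 4: record percent growth.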 Unmarked numbers belong to inactive results. The source made the active and inactive calls. Rule for the calls: active = growth percent below 10; inactive = the rest.", "data": [{"test_system": "MDA-MB-468 breast", "assay": "NCI-60 one-dose screen, 48 h (100 = growth as untreated, 0 = no growth, -100 = all killed)", "conditions": "10 µM unless noted", "values": [{"smiles": "COCCn1cc(-c2csc(-c3c[nH]c4ccc(F)cc34)n2)c2cccnc21", "growth": "-6.83% (active)"}, {"smiles": "CCOC(=O)N/N=C/c1ccc(OC)c(OC)c1", "growth": "97.6%"}, {"smiles": "CNCCCC12CCC(c3ccccc31)c1ccccc12", "growth": "29.4%"}, {"smiles": "CN1CCN(c2ccc(C(=O)Nc3n[nH]c4ccc(Cc5cc(F)cc(F)c5)cc34)c(NC3CCOCC3)c2)CC1", "growth": "-72.3% (active)"}, {"smiles": "Cc1cc(NCc2cc(Nc3ccnc4cc(Cl)ccc34)ccc2F)nc(N2CCN(C)CC2)n1", "growth": "-45.9% (active)"}, {"smiles": "CCN(CC)CCCNc1ccnc2cc3ccccc3cc12", "growth": "75.9%"}, {"smiles": "O=C(Nc1ccccc1)OCC(CN1CCCCC1)OC(=O)Nc1ccccc1", "note": "(centres undefined)", "growth": "59% and 94.1%"}, {"smiles": "Cn1nc(C(F)(F)F)cc1-c1c[nH]c(OCc2ccc(Cl)cc2)c(-c2ccc(Cl)c(C(F)(F)F)c2)c1=O", "growth": "-17.1% (active)"}, {"smiles": "COc1ccc2nc(-c3cc(-c4cc(OC)c(OC)c(OC)c4)n[nH]3)[nH]c2c1", "growth": "-8.59% (active)"}, {"smiles": "CN(Cc1cnc2nc(N)nc(N)c2n1)c1ccc(C(=O)NC(CCC(=O)O)C(=O)O)cc1", "note": "(centres undefined)", "growth": "6.99% (active)"}, {"smiles": "O=C(O)CCCCc1ccc([N+](=O)[O-])cc1", "growth": "107% and 115%"}, {"smiles": "O=c1ccc(N=Nc2ccc([N+](=O)[O-])cc2)ccc1O", "growth": "-15.7% (active)"}, {"smiles": "O=C(Cc1ccc(F)c(Cl)c1)Nc1cc(C2(C(F)(F)F)CC2)nn1CC1CCCCC1", "growth": "-13.1% (active)"}, {"smiles": "O=C(O)CSc1ccc(NCc2oc(CO)cc(=O)c2O)cc1", "growth": "108%"}]}]}
